This note sets out measurements from PubChem BioAssay.

The source made the active and inactive calls.

The first assay concerns XIP peptide (Xip251-270) binding. The assay can be described thus: XIP fragment 251-270 binding compounds – biochemical, small-molecule microarray, fluorescence 635/667 nm, 0.1 µg/mL protein, primary screen (AID 1182). The following applies: fluorescent protein binding, 635 nm, higher = more signal, called active from +8 up or from −8 down.
As for `COCC1=C2[C@@H](CCc3ccccc3)OB(O)C[C@@H]2n2c(=O)n(-c3ccccc3)c(=O)n2C1`, the composite z-score is -0.0712 (inactive). On the same count and under the same terms, next, `O=C1O[C@@H](c2ccccc2)[C@@H](c2ccccc2)N2[C@@H](c3ccc(O)cc3)[C@]3(C(=O)Nc4ccccc43)[C@@H](C(=O)O)[C@H]12`: 1.27 (inactive). The same measure, in the same setting: next, `O=C1c2ccccc2[C@@]2(Cc3ccccc3N(C3CC3)C2=O)[C@H](c2ccc(CO)cc2)N1Cc1ccccc1C(F)(F)F`: -0.27 (inactive); `CC(C)(C)OC(=O)CC[C@]1(C(N)=O)COC(c2ccc(OCCCO)cc2)=N1`: 2.48 (inactive).

The subject of another assay is XIP peptide (Xip251-270). The assay can be described thus: compounds binding XIP fragment 251-270 – biochemical, small-molecule microarray, fluorescence 635/667 nm, 0.5 µg/mL protein, primary screen (AID 1183). The following applies: fluorescence 635 nm, higher = more signal.
Regarding `COC(=O)C1(C)C=C2C(=C(c3ccccc3)C(=O)C2C)CN1` (stereo unspecified), the composite z-score was 0.923. Same read-out and setting: next, `C=CCC(OC(C)=O)[C@@H]1[C@@H](N(Cc2cc3ccccc3o2)C(=O)Cc2ccc(F)cc2)c2cc(OCCCO)ccc2N1C(=O)Cc1ccc(OC)cc1` (stereo partly specified): -0.0246. Same read-out and setting: the figure for `COc1ccccc1CN1C(=O)c2ccccc2[C@@]2(Cc3ccccc3N(C(C)C)C2=O)[C@@H]1c1ccc(CO)cc1` is 0.854.

As for `N#Cc1ccc(NN2C(C(O)c3cc(C(F)(F)F)cc(C(F)(F)F)c3)C=CC3C(=O)N(c4ccccc4)C(=O)C32)cc1` (stereo unspecified), the composite z-score amounted to 0.479. On the same count and under the same terms, the figure for `COc1ccccc1CN1C(=O)c2ccccc2[C@@H](C(=O)NCC(F)(F)F)[C@@H]1c1ccc(CO)cc1` is 0.561.

Take `CN(C)C(=O)[C@@]1(Cc2ccccc2)N=C(c2ccc(OCCCO)cc2)O[C@H]1c1ccccc1CN=[N+]=[N-]`: the composite z-score was determined as 0.746. The same measure, in the same setting: next, `CCCCC(=C=CC[C@H](O)c1ccccc1OCCO)C[C@H](O)COCc1ccccc1`: -0.765; `CCCC[C@@H]1C[C@H]1[C@@H](NS(=O)(=O)c1cccc2cccnc12)c1ccc(-c2ccccc2)cc1`: -0.239. Same read-out and setting: the figure for `Cn1cccc1C(O)C1C=CC2C(=O)NC(=O)C2N1Nc1ccccn1` (stereo unspecified) is 0.916; for `C=C(/C(=C/C[C@H](OC(=O)c1ccncc1)c1ccc(OCCO)cc1)c1cnc2ccccc2c1)C(C)C` it is 0.528. The same measure, in the same setting: the figure for `COC(=O)[C@@]1(Cc2ccc(F)cc2)[C@H]2c3cc(C(=O)N(C)C)n(Cc4ccc(OC)c(OC)c4)c3C[C@H]2CN1C(=O)c1ccccc1` is 0.835. For `CC(C)NC(=O)[C@@H]1c2ccccc2C(=O)N(CC23CC4CC(CC(C4)C2)C3)[C@H]1c1ccc(CO)cc1`, the composite z-score amounted to 0.661. For the compound `O=C1O[C@@H](c2ccccc2)[C@@H](c2ccccc2)N2[C@@H](c3ccccc3OCCO)[C@]3(C(=O)Nc4ccc(C#CCCO)cc43)[C@@H](C(=O)O)[C@H]12`, the composite z-score is 0.842. The same measure, in the same setting: next, `CN(C)CCCNC(=O)[C@@H]1c2ccccc2C(=O)N(Cc2cc(F)cc(C(F)(F)F)c2)[C@H]1c1ccc(CO)cc1`: -0.0306. Still for that read-out and setting: next, `CCCNC(=O)[C@@H]1c2ccccc2C(=O)N(c2ccc(C)cn2)[C@H]1c1ccc(CO)cc1`: -0.314; `COC(=O)[C@H]1COC(c2ccc(OCCCO)cc2)=N1`: 0.871; `CO[C@H]1O[C@H](CO)[C@@H](OC(=O)Nc2ccc3c(c2)OCO3)[C@H](OC(=O)Nc2ccccc2-c2ccccc2)[C@@H]1OC(=O)Nc1ccccc1-c1ccccc1`: 0.561.

Take `COCCCNC(=O)[C@@]1(C)c2ccccc2C(=O)N(Cc2ccc(OC(F)(F)F)cc2)[C@H]1c1ccc(CO)cc1`: the composite z-score turned out to be 0.187. Take `COCCCNC(=O)[C@@]1(CCS(=O)(=O)c2ccccc2)N=C(c2ccc(OCCCO)cc2)O[C@H]1c1ccccc1`: the composite z-score worked out at 0.875. For the compound `C/C=C\[C@@H](NCc1ccccc1Br)[C@@H](O)Cc1ccccc1`, the composite z-score was 0.0819. On the same count and under the same terms, the figure for `CN1C(=O)[C@@]2(CCC(=O)OC(C)(C)C)N=C(c3ccc(OCCCO)cc3)O[C@H]2c2ccccc21` is 0.576; for `O=C(CS)NCCCCCNC(=O)[C@@H]1C[C@@H]2C(=O)N[C@@H](Cc3ccccc3)C(=O)N2[C@@H]1c1ccc(O)cc1` it is 0.562; for `C#C[C@@H](CC)O[Si](C#Cc1ccc(Oc2ccccc2)cc1)(C(C)C)C(C)C` it is -0.102. Still for that read-out and setting: the figure for `COC(=O)[C@]1(CO)N=C(c2ccc(OCCCO)cc2)O[C@@H]1c1ccccc1N=[N+]=[N-]` is 0.812; for `COc1ccc([Si](C)(C)[C@@H]2[C@@H](CC(=O)N3CCC[C@H]3CO)O[C@]3(C(=O)N(Cc4cccc(N5CCC5=O)c4)c4ccccc43)[C@H]2C)cc1` it is 0.824. On the same count and under the same terms, the figure for `COC(=O)[C@@]1(Cc2ccc(OC)cc2)[C@H]2c3cc(C(=O)N4CCCC4)n(Cc4cc(F)c(F)c(F)c4)c3C[C@H]2CN1C(=O)c1ccccc1` is 0.604. With `C=C(CCCC)C(=O)CC[C@@H](OC(C)=O)c1cccc(OCCO)c1`, the composite z-score is 0.0194.
